Source: PubChem BioAssay AID1159580 (chemical genetic matrix, 2015)
Where “and” joins values, the source holds several entries; their conditions need not be identical. Identical values can stand only once. Hit rate of the full screen: of about 5,500 compounds, about 2,000 (36%) were called active. About 18% were inconclusive and are not listed. No stated cut-off is given here; in the data, active means normalized growth mostly below about 0.91 (no sharp cut-off); inconclusive means no clear call, values can overlap the other calls; inactive means mostly above about 0.92. The list shows a part of the results.

Assay: chemical genetic growth profiling, strain panel (AID 1159580);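 further: tested at 20 µM; growth read once vehicle control cultures reached saturation at 30 °C; 1 = growth at the plate median or of vehicle wells; lower values mean less growth of the strain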
Details: S. cerevisiae deletion strains, growth OD

Measured: normalized growth

NC(=O)CN1CCCC1=O
inactive: locus YAL013W, strain DEP1, active compounds read low 1.01 and 1 | locus YAL021C, strain ccr4, active compounds read low 0.982 | locus YAL026C, strain drs2, active compounds read low 0.988 | locus YAL030W, strain snc1, active compounds read low 0.992 | locus YAL040C, strain CLN3, active compounds read low 0.986 | locus YBL061C, strain skt5, active compounds read low 0.985 | locus YBR009C, strain hhf1, active compounds read low 1 | locus YBR021W, strain FUR4, active compounds read low 1.02 | locus YBR023C, strain chs3, active compounds read low 0.991 | locus YBR171W, strain sec66, active compounds read low 0.982 | locus YBR229C, strain ROT2, active compounds read low 1.01 | locus YBR231C, strain swc5, active compounds read low 1 | locus YBR279W, strain paf1, active compounds read low 0.99 | locus YCL011C, strain gbp2, active compounds read low 0.999 | locus YCL016C, strain dcc1, active compounds read low 0.986 | locus YCL029C, strain bik1, active compounds read low 1.02 | locus YCL061C, strain MRC1 (second series), active compounds read low 1 | locus YCL061C, strain MRC1, active compounds read low 0.981 | locus YCL069W, strain vba3, active compounds read low 0.996 | locus YCR088W, strain abp1, active compounds read low 0.978 | locus YDL005C, strain med2, active compounds read low 0.996 | locus YDL035C, strain GPR1, active compounds read low 1.02 | locus YDL040C, strain nat1, active compounds read low 0.993 | locus YDL074C, strain BRE1, active compounds read low 0.985 | locus YDL101C, strain DUN1, active compounds read low 0.999 | locus YDL134C, strain PPH21, active compounds read low 1.02 | locus YDL185W, strain tfp1, active compounds read low 1.01 | locus YDL192W, strain arf1, active compounds read low 1.01 | locus YDR001C, strain nth1, active compounds read low 0.993 | locus YDR069C, strain doa4, active compounds read low 1 | locus YDR101C, strain arx1, active compounds read low 0.991 | locus YDR137W, strain rgp1, active compounds read low 0.98 | locus YDR159W, strain sac3, active compounds read low 1.01 | locus YDR162C, strain NBP2, active compounds read low 1.01 | locus YDR195W, strain ref2 0.976 | locus YDR297W, strain sur2, active compounds read low 0.989 | locus YDR318W, strain mcm21, active compounds read low 1.01 | locus YDR334W, strain swr1, active compounds read low 0.979 | locus YDR335W, strain msn5, active compounds read low 0.989 | locus YDR363W, strain ESC2, active compounds read low 0.983 | locus YDR388W, active compounds read low 1.01 | locus YDR392W, strain spt3, active compounds read low 0.916 | locus YDR502C, strain sam2, active compounds read low 1.01 | locus YEL003W, strain gim4, active compounds read low 0.999 | locus YEL037C, strain rad23, active compounds read low 0.986 | locus YEL061C, strain CIN8 (second series), active compounds read low 0.984 | locus YEL061C, strain CIN8, active compounds read low 1.01 | locus YER002W, strain NOP16, active compounds read low 1 | locus YER015W, strain faa2, active compounds read low 1.01 | locus YER016W, strain bim1, active compounds read low 0.996 | locus YER110C, active compounds read low 1.02 | locus YER111C, strain swi4, active compounds read low 0.988 | locus YER155C, strain BEM2 (second series), active compounds read low 0.975 | locus YER155C, strain BEM2, active compounds read low 1.01 | locus YER167W, strain BCK2, active compounds read low 1.01 | locus YFR010W, strain ubp6, active compounds read low 0.972 | locus YGL078C, strain dbp3, active compounds read low 1.02 | locus YGL086W, strain mad1, active compounds read low 1 | locus YGL167C, strain pmr1, active compounds read low 0.986 | locus YGL173C, strain kem1, active compounds read low 0.998 | locus YGL227W, strain vid30, active compounds read low 0.998 | locus YGL240W, strain doc1, active compounds read low 0.993 | locus YGL248W, strain PDE1, active compounds read low 0.994 | locus YGL253W, strain hxk2, active compounds read low 1 | locus YGR078C, strain PAC10, active compounds read low 0.991 | locus YGR135W, strain pre9, active compounds read low 1.02 | locus YGR252W, strain gcn5, active compounds read low 0.997 | locus YHR013C, strain ard1, active compounds read low 0.963 | locus YHR027C, strain rpn1, active compounds read low 0.988 | locus YHR030C, strain SLT2, active compounds read low 1 and 0.994 | locus YHR079C, strain IRE1 (second series), active compounds read low 1.01 | locus YHR079C, strain IRE1, active compounds read low 0.995 | locus YHR094C, strain hxt1, active compounds read low 1.01 | locus YHR129C, strain ARP1, active compounds read low 1.01 | locus YHR142W, strain chs7, active compounds read low 0.971 | locus YHR200W, strain rpn10, active compounds read low 1.01 | locus YIL066C, strain RNR3, active compounds read low 1.01 | locus YIL073C, strain SPO22, active compounds read low 1.08 | locus YIL125W, strain kgd1, active compounds read low 1.01 | locus YIR030C, strain dcg1, active compounds read low 1.01 | locus YJL092W, strain hpr5, active compounds read low 0.989 | locus YJL095W, strain BCK1 (second series), active compounds read low 0.995 | locus YJL095W, strain BCK1, active compounds read low 0.992 and 0.977 | locus YJL115W, strain asf1, active compounds read low 0.985 | locus YJL129C, strain trk1, active compounds read low 0.998 | locus YJL134W, strain LCB3, active compounds read low 0.997 | locus YJL154C, strain vps35, active compounds read low 0.987 | locus YJL164C, strain tpk1, active compounds read low 0.998 | locus YJL166W, strain qcr8, active compounds read low 0.968 | locus YJL168C, strain set2, active compounds read low 1 | locus YJL187C, strain SWE1 (second series), active compounds read low 1 | locus YJL187C, strain SWE1, active compounds read low 0.982 | locus YJR043C, strain POL32, active compounds read low 1.01 | locus YJR066W, strain TOR1, active compounds read low 0.951 | locus YJR075W, strain HOC1, active compounds read low 1 and 0.993
